Several values for one entry are separate records, joined by “and”; a condition that tells them apart may be missing. Identical values can stand only once. Inconclusive results are not listed. Entries that show only a call come without a potency. The source holds several records for some structures; these can differ, active in one and inactive in another. Activity calls are given as the source filed them. Unless noted, calls follow the shape of the dose curve; as a rule, active = well fitted curve in the direction sought with a large enough effect; inconclusive = small, poorly fitted or top-dose-only effect, or another doubt; inactive = no such curve, though single readings can be large; an effect the other way counts as inactive or inconclusive.
Legend:
[1] = P-glycoprotein substrates identified in KB-8-5-11 adenocarcinoma cell line, qHTS therapeutic library screen (AID 1346987); also: nearly all actives have a fitted effect of over 65% in size
How it was run: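 Compounds are pinned in dose-response onto KB-8-5-11 cells (500 cells/well, colchicine-free medium) and left 72 h at 37 degree C. CellTiter-Glo luminescence then yields AC50 values.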

[2] = NS1 protein of Zika virus - qHTS assay to identify small molecule inhibitors in human HEK 293 cells (AID 1347053); also: nearly all actives have a fitted effect of over 55% in size
How it was run: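 Read-out is a two-antibody TR-FRET for ZIKV NS1, normalized between uninfected cells and infected cells. Compound added 1 h before MR766 infection at MOI 0.5; human HEK 293 cells incubated 24 h, 37 C.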

[3] = qHTS for Inhibitors of the Functional Ribonucleoprotein Complex (vRNP) of Lassa (LASV) Arenavirus: LASV Primary Screen - GLuc reporter signal (AID 1347082; calls by dose curve; tested in HEK293 reporter line; also: nearly all actives have a fitted effect of over 60% in size)
[4] = qHTS for Inhibitors of the Functional Ribonucleoprotein Complex (vRNP) of Lassa (LASV) Arenavirus: Viability assay - alamar blue signal for LASV Primary Screen (AID 1347083; calls by dose curve; tested in HEK293 reporter line; also: nearly all actives have a fitted effect of over 80% in size)
[5] = qHTS for Inhibitors of the Functional Ribonucleoprotein Complex (vRNP) of Lymphocytic Choriomeningitis Arenaviruses (LCMV): Viability assay - alamar blue signal for LCMV Primary Screen (AID 1347085; calls by dose curve; tested in HEK293 reporter line; also: nearly all actives have a fitted effect of over 80% in size)
[6] = target: Nucleoprotein (Lymphocytic choriomeningitis virus (strain Armstrong)) (UniProt P09992); experiment: qHTS for Inhibitors of the Functional Ribonucleoprotein Complex (vRNP) of Lymphocytic Choriomeningitis Arenaviruses (LCMV): LCMV Primary Screen - GLuc reporter signal (AID 1347086; calls by dose curve; also: nearly all actives have a fitted effect of over 70% in size)
Chain of Nucleoprotein (Lymphocytic choriomeningitis virus (strain Armstrong)) (P09992 whole entry, looked up): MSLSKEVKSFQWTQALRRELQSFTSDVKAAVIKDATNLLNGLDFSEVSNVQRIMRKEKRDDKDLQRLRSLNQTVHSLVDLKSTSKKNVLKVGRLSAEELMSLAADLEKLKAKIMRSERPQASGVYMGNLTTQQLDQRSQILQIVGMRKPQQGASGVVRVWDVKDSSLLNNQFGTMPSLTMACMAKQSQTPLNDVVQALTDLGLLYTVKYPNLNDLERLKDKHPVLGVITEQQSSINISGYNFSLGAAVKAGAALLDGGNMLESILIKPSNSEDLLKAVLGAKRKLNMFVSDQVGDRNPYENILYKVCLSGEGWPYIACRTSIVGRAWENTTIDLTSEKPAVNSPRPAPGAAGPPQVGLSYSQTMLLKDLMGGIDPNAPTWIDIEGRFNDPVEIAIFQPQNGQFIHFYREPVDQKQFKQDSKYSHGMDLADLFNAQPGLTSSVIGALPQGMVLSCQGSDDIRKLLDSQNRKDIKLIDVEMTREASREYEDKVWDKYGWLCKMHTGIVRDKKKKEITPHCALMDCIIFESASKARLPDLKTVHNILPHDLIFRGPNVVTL
Potency is read from the fitted curve at half-maximal effect.

SMILES | Potency [1] | Potency [2] | Potency [3] | Potency [4] | Potency [5] | Potency [6]
CC(C)N[C@@H]1CCn2c(=O)[nH]c3cccc(c32)[C@@H]1O | inactive | inactive | 8630 nM (active) | 19300 nM (active) | 4850 nM (active) | 2730 nM (active)
CC(O)CN1CCN(CC(=O)[O-])CCN(CC(=O)[O-])CCN(CC(=O)[O-])CC1.[Gd+3] (stereo not drawn) | inactive | inactive | inactive | inactive | inactive | inactive
COC(=O)c1cncn1C(C)c1ccccc1 (stereo not drawn) | inactive | inactive | inactive | inactive | inactive | inactive
Nc1ccc(Cl)cc1 | inactive | inactive | inactive | inactive | inactive | inactive
C[C@@]12OC(=O)[C@]1([C@@H](O)[C@@H]1C=CCCC1)NC(=O)[C@H]2CCCl | 148 nM (active) | 833 nM (active) | 34300 nM (active) |  | 24300 nM (active) | 
c1cc2ccc3cccc4ccc(c1)c2c34 | inactive | inactive | inactive | inactive |  | inactive
C[C@@H]1O[C@@H](O[C@@H]2C=C3CC[C@@H]4[C@@H](CC[C@]5(C)[C@H](c6ccc(=O)oc6)CC[C@@]45O)[C@@]3(C)CC2)[C@H](O)[C@H](O)[C@H]1O | 20.9 nM (active) | 11.8 nM (active) | 68.5 nM (active) | 68.5 nM (active) | 54.4 nM (active) | 76.9 nM (active)
N=c1c2c(-c3ccccc3)c(-c3ccccc3)n(Cc3ccccc3)c2ncn1C1CCC(O)CC1 (stereo not drawn) | 935 nM (active) | 26400 nM (active) |  | 1090 nM (active) | 544 nM (active) | 1720 nM (active)
C[C@]12CCC(=O)C(O)=C1CC[C@@H]1[C@H]3CCC(=O)[C@@]3(C)CC[C@@H]12 | inactive | inactive | inactive | inactive | inactive | inactive
C[C@@H]1CC[C@H]2[C@@H](C)C(=O)O[C@@H]3O[C@@]4(C)CC[C@H]1[C@]32OO4 | inactive | inactive | inactive | inactive | inactive | inactive
COc1ccc(N(C(=O)Oc2c(C)cccc2C)c2ccnc(Nc3ccc(N4CCN(C)CC4)cc3)n2)c(OC)c1 | inactive and 20.6 µM (active) | inactive | inactive |  |  | inactive
CC[N+]1(CCOC(=O)C(O)(c2ccccc2)c2ccccc2)CCCCC1 | inactive | inactive | inactive | inactive | inactive | inactive
CC1(N2CCC(n3c([C@@H]4CCCNC4)nc4ccccc43)CC2)CCCCCCC1 | 23.5 µM (active) and 20.6 µM (active) | 20900 nM (active) | inactive | inactive | inactive | inactive
CC[C@H]1C=CC=CC[C@@H](C)[C@H](O)[C@@](C)(O)C(=O)[C@@H](C)[C@H](O)[C@@H](C)C(=O)[C@@H](C)[C@H](O)[C@@H](C)C=CC(=O)O[C@@H]2[C@@H](C)[C@H](CC1)O[C@]1(CC[C@H](C)[C@H](C[C@@H](C)O)O1)[C@H]2C | 1050 nM (active) | 18700 nM (active) | 137 nM (active) | 86.3 nM (active) | 96.8 nM (active) | 76.9 nM (active)
Nc1ccc(Sc2ccc(N)cc2)cc1 | inactive | inactive | inactive | inactive | inactive | inactive
CN[C@@H](C)[C@H](O)c1ccccc1 | inactive | inactive | inactive | inactive | inactive | inactive
C[C@@H]1CC[C@@]2(OC1)O[C@H]1C[C@H]3[C@@H]4CC=C5C[C@@H](O[C@@H]6O[C@H](CO)[C@@H](O[C@@H]7O[C@@H](C)[C@H](O)[C@@H](O)[C@@H]7O)[C@H](O)[C@@H]6O[C@@H]6O[C@@H](C)[C@H](O)[C@@H](O)[C@@H]6O)CC[C@]5(C)[C@@H]4CC[C@]3(C)[C@@H]1[C@H]2C | 18700 nM (active) | 3720 nM (active) | inactive |  | inactive | inactive
CS(=O)(=O)c1ccc(C(=O)C2C(=O)CCCC2=O)c([N+](=O)[O-])c1 | inactive | inactive | inactive | inactive | inactive | inactive
C1=C2CCCN[C@H]2[C@@H]2C[C@H]1[C@@H]1CCCCN1C2 | inactive | inactive | inactive | inactive | inactive | inactive
C[C@]12CC[C@H](O)CC1=CC[C@H]1[C@H]3CCC(=O)[C@@]3(C)CC[C@@H]12 | inactive | inactive | inactive | inactive | inactive | inactive
C[C@H]1CCCC=CC2C[C@H](O)C[C@@H]2[C@H](O)C=CC(=O)O1 (stereo partly drawn) | 1 nM (active) | inactive | 27.3 nM (active) | 24.3 nM (active) | 19.3 nM (active) | 10.9 nM (active)
CC(=CCCC1=CCC(C2=CC(=O)OC2O)OC1O)CCC1=C(C)CCCC1(C)C (stereo not drawn) | inactive | inactive | inactive | inactive | inactive | inactive
C[C@]12COC(=O)C[C@@H]1CC[C@@H]1[C@H]2CC[C@@]2(C)[C@H]1CC[C@]2(C)O | inactive | inactive | inactive | inactive | inactive | inactive
O=C1C(I)=CC(=C(c2cc(I)c(O)c(I)c2)c2ccccc2C(=O)O)C=C1I | inactive | inactive | inactive | inactive | inactive | inactive
COC1=CC(C)=C[C@@H](C)[C@@H](O)[C@@H](C)CC(C)=CC=C[C@H](OC)[C@H]([C@@H](C)[C@@H](O)[C@H](C)[C@@]2(O)C[C@@H](O)[C@H](C)[C@@H](C(C)C)O2)OC1=O | 14.8 nM (active) | 1.2 nM (active) | 109 nM (active) | 76.9 nM (active) | 34.3 nM (active) | 48.5 nM (active)
CC(N[C@H]1C[C@H]1c1ccccc1)c1ccc2c(c1)OCCO2 (stereo partly drawn) | inactive | inactive | inactive |  | inactive | inactive

From PubChem BioAssay (NCATS)
